For some assays here: Entries with a potency or affinity are not part of this list.
Assays:
Design in all cases: scale not given: direction of the effect not stated beside the values
[1] = target: Protein translocase subunit SecA (Escherichia coli (strain K12)) (UniProt P10408); test: Assay to Identify E. coli SecA ATPase Inhibitors; type: functional; settings: 30 µM
[2] = target: T1, Ubiquitin-activating enzyme e1, putative (Leishmania donovani (strain BPK282A1)) (UniProt E9BSI1); test: Leishmania donovani Ubiquitin Activating Enzyme (LdE1); type: functional; settings: 30 µM
T1 sequence (whole entry): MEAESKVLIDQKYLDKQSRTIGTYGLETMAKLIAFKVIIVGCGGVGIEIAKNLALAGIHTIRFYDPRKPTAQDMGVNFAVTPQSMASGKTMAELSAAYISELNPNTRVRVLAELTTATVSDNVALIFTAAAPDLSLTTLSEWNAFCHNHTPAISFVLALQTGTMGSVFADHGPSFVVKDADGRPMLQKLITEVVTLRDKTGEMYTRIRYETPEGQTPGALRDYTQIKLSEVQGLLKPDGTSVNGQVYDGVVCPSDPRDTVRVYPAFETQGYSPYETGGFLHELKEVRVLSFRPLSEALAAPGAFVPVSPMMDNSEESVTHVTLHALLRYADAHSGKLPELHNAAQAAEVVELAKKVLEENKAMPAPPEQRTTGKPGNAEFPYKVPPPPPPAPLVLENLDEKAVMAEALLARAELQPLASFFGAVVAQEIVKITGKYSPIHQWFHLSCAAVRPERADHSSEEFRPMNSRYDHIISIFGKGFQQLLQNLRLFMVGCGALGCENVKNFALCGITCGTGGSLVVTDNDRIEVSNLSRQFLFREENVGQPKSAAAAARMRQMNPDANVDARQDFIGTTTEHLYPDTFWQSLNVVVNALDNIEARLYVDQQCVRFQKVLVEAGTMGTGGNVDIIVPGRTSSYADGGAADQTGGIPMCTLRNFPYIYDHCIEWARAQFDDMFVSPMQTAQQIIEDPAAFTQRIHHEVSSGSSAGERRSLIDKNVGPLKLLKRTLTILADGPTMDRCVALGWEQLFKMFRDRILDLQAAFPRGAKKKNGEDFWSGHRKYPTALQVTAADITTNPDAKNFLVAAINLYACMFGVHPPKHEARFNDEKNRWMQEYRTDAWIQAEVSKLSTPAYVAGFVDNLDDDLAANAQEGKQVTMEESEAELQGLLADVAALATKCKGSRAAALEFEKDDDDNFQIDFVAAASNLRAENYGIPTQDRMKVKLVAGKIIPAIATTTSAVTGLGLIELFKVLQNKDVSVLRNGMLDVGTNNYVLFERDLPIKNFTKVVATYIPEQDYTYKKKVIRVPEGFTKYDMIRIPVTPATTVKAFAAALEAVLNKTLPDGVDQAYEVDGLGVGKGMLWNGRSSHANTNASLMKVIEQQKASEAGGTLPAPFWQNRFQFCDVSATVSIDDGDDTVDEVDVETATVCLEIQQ

[3] = target: T2, Aspartate--tRNA(Asp/Asn) ligase (Mycobacterium tuberculosis (strain ATCC 25618 / H37Rv)) (UniProt P9WFW3); test: Assay for Asp RNA synthetase-1 from Mycobacterium tuberculosis; type: functional; settings: 30 µM; also: in the data most compounds retested in dose-response had high values
T2 sequence (whole entry): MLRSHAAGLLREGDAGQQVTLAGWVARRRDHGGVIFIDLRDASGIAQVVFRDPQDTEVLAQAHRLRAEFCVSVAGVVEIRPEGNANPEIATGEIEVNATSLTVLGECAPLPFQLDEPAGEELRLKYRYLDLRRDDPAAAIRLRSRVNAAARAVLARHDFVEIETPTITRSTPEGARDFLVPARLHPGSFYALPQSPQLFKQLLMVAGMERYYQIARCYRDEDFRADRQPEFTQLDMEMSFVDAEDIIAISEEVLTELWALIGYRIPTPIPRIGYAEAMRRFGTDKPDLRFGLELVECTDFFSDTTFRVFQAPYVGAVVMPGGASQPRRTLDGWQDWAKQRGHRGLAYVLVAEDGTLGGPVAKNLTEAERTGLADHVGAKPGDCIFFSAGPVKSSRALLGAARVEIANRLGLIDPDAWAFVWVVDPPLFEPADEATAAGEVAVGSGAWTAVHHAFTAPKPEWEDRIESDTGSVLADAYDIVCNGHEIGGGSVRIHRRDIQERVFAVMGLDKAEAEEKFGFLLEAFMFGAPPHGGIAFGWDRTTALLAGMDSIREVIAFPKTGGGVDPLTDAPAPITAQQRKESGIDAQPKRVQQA

[4] = target: AMP-activated protein kinase, AMPK (Homo sapiens) (UniProt P54646+O43741+P54619+Q9UGJ0+Q9Y478+Q13131+Q9UGI9); test: AMP-dependent Kinase enzyme assay. An in vitro enzyme assay that detects ADP turnover that is directly proportional to AMPK activity. This uses naive AMPK that is activated during the assay with MK-8722; type: functional; settings: 30 µM
[5] = target: Sialic acid-binding Ig-like lectin 9 (Homo sapiens) (UniProt Q9Y336); test: Hs-Siglec9 ALPHAscreen SOP 20170721; settings: 10 µM
Sequence of Sialic acid-binding Ig-like lectin 9 (Homo sapiens) (Q9Y336 whole entry): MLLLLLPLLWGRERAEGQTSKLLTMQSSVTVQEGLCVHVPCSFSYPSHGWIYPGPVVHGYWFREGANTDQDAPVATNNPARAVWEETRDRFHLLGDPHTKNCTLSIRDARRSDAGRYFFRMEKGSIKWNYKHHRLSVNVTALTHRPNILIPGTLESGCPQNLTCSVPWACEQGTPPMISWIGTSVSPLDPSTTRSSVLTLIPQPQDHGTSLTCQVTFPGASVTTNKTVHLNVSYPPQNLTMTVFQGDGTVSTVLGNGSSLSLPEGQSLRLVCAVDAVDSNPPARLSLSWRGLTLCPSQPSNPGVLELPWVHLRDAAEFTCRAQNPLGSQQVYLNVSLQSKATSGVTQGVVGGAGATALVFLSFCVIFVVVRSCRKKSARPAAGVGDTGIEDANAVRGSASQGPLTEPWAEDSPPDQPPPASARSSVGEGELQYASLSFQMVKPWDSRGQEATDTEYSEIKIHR

Trypanosoma cruzi = test: Trypanosoma cruzi phosphomannomutase and mannose-1-phosphate guanylyltransferase assay; type: functional; settings: 10 µM
[6] = target: T3, Arginase-2, mitochondrial (Homo sapiens) (UniProt P78540); test: in vitro enzyme assay to detect the production of urea directly proportional to the activity of Arginase II; type: functional; settings: 33.3 µM; also: in the data most compounds retested in dose-response had high values
T3 sequence (whole entry): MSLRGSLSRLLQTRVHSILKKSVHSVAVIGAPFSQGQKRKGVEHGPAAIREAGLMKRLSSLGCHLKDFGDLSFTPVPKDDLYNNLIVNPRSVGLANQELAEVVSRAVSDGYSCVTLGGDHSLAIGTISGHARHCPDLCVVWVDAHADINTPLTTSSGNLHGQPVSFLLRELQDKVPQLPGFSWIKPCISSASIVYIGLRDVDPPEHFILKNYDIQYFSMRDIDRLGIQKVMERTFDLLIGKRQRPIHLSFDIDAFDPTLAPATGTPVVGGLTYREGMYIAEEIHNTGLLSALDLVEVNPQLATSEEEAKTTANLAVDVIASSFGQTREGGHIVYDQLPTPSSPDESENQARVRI

[7] = target: T4, Proteasome subunit beta (Trypanosoma cruzi) (UniProt O96673); test: Trypanosoma cruzi proteasome chymotrypsin-like activity (TcProtChymo) assay.; also: in the data most compounds retested in dose-response had high values; type: functional; settings: 9.37 µM
T4 sequence (whole entry): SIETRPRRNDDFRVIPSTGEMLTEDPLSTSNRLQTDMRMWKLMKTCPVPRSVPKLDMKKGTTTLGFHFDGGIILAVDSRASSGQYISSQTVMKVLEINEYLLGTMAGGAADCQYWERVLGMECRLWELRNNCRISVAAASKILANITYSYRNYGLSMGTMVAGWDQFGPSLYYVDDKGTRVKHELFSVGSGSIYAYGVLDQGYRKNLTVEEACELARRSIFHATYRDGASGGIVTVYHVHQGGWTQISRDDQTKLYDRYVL

Homo sapiens = species on record: Homo sapiens; test: To identify inhibition of the IFN signalling (Jak-Stat) pathway via expression of an eGFP reporter gene under the control of an IFN-stimulated response element (ISRE) containing MxA promoter.; type: functional; settings: 30 µM
[8] = target: Shiga toxin 2 (Escherichia coli O157:H7) (UniProt P09385+P09386); test: E. coli 0.157:H7 Shiga Toxin SOP - stx2 screening assay; type: functional; settings: 30 µM
[9] = target: T5, Tyrosyl-tRNA synthetase, putative (Trypanosoma cruzi (strain CL Brener)) (UniProt Q4DSP6); test: Trypanosoma cruzi tyrosyl tRNA synthetase (TcYRS) _High Tyrosine SOP; type: functional; settings: 30 µM; also: in the data most compounds retested in dose-response had high values
T5 sequence (whole entry): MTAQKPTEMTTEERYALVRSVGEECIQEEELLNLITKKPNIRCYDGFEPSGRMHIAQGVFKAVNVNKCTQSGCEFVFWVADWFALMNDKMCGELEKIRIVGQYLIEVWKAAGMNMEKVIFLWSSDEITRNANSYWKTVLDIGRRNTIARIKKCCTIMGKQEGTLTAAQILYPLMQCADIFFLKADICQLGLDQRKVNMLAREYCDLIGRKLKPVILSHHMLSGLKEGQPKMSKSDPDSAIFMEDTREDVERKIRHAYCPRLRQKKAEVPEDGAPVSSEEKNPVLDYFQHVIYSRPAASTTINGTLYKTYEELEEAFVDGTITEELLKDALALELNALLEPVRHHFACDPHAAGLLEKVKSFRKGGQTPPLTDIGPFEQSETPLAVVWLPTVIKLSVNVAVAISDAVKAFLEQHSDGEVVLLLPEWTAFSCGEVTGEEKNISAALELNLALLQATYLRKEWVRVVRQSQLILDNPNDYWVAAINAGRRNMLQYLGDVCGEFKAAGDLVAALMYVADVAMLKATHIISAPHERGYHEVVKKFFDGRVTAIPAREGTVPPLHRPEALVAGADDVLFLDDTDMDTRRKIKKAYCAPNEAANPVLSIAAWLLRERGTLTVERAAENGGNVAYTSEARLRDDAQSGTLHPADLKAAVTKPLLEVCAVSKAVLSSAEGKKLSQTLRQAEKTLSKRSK

[10] = target: T5, Tyrosyl-tRNA synthetase, putative (Trypanosoma cruzi (strain CL Brener)); test: Trypanosoma cruzi tyrosyl tRNA synthetase (TcYRS) SOP; type: functional; settings: 30 µM
[11] = target: Chromo domain-containing protein 1 (Saccharomyces cerevisiae (strain ATCC 204508 / S288c) (Baker's yeast)) (UniProt P32657); test: ScCHD-1 Enzyme Inhibition Assay; type: functional; settings: 30 µM; also: in the data most compounds retested in dose-response had high values
Sequence of Chromo domain-containing protein 1 (Saccharomyces cerevisiae (strain ATCC 204508 / S288c) (Baker's yeast)) (P32657 whole entry, the tested form may be a part): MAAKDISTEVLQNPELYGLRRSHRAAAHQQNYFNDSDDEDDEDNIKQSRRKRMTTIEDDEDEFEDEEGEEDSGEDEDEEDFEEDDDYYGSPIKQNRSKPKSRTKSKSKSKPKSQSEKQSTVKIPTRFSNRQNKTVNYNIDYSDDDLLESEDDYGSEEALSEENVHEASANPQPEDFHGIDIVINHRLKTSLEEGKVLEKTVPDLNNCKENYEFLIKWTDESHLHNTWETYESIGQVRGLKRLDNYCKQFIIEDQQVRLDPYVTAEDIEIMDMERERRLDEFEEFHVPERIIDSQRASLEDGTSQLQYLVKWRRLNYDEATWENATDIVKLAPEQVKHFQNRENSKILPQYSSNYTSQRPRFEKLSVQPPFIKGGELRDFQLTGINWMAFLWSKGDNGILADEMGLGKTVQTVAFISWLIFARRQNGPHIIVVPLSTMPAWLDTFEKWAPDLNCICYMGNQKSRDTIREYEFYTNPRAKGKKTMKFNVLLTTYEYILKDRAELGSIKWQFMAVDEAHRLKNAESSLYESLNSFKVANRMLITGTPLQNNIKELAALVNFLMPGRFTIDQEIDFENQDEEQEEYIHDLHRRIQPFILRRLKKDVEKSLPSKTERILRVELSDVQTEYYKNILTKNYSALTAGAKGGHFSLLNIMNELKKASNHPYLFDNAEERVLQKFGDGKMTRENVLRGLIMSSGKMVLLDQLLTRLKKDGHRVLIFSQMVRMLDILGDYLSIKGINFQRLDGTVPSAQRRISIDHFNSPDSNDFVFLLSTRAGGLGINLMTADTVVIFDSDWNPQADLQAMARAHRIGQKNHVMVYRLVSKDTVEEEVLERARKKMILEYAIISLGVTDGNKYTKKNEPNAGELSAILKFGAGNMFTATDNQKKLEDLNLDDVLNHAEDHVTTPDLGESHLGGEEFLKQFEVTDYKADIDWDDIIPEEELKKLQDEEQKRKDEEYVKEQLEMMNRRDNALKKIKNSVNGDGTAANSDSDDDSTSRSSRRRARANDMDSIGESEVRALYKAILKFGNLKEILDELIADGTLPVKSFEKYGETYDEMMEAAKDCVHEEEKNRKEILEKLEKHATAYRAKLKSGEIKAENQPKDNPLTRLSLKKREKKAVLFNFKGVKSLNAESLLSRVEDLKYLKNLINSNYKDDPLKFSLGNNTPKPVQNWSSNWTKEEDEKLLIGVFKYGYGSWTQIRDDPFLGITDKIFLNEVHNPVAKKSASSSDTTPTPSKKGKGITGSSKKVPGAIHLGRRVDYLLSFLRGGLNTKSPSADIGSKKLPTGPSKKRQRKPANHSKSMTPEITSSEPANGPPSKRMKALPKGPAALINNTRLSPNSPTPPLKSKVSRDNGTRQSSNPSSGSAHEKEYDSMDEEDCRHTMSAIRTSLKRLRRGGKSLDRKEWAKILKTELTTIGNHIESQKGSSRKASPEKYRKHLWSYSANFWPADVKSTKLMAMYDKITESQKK

Sequence of Protein translocase subunit SecA (Escherichia coli (strain K12)) (P10408 whole entry): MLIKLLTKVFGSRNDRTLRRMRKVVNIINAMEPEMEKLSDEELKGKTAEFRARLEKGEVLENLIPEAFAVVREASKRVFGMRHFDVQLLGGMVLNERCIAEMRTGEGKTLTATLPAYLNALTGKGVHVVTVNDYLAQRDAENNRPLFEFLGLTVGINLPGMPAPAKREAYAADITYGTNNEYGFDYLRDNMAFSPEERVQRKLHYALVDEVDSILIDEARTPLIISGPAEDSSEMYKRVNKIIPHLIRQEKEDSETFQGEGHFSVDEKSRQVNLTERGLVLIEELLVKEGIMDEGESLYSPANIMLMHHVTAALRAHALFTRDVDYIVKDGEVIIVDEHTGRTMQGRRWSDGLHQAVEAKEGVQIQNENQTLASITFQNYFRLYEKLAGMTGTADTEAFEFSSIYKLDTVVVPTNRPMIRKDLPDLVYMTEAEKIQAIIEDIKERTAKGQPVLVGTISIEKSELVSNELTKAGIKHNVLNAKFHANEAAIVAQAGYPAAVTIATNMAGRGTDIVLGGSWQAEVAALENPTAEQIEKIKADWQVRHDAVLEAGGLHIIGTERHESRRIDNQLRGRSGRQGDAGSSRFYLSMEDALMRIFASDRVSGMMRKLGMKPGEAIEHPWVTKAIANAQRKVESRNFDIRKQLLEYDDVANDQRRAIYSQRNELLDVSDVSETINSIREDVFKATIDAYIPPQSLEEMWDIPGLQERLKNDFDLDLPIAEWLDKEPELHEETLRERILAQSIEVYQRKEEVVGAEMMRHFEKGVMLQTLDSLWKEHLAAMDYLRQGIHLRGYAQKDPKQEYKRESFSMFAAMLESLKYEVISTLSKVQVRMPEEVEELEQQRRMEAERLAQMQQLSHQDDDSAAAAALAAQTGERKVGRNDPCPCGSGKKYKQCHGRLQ

Structure (SMILES)	Percent Effect [1] [%]	Percent Effect [2] [%]	Percent Effect [3] [%]	Percent Effect [4] [%]	Percent Effect [5] [%]	Percent Effect (Trypanosoma cruzi) [%]	Percent Effect [6] [%]	Percent Effect [7] [%]	Percent Effect (Homo sapiens) [%]	Percent Effect [8] [%]	Percent Effect [9] [%]	Percent Effect [10] [%]	Percent Effect [11] [%]
O=C(c1cc(-n2cccc2)ccc1Cl)N1CCC2(CC1)OCCO2	-3.83	7.89	3.38	15.4	-3.27	-0.876	-8.28	15.8	1.48	8.93	2.13	10.4	-2.85
CN(CCc1ccc(F)cc1)Cc1nc2c(cnn2C)c(=O)[nH]1	-6.94	21.1	-1.46	-5.8	1.02	2.33	-6.47	14.5	2.88	14.7	10.3	23.5	-6.22
Cc1oc(-c2ccco2)nc1CC(=O)N1CCN(C2CCC2)CC1	-7.4	7.79	-0.115	-1.25	1.16	1.08	4	12.8	2.52	24.8	0	7.06	-19
COc1cccc(CCNCc2c(C)nn(C)c2N(C)C)c1	-3.25	10.5	-2.61	-2.73	0.941	-4.13	-3.45	13.4	-20.1	28.4	3.43	12.2	-4.73
CCS(=O)(=O)NC[C@]12COC[C@H]1CN(Cc1cc(C)on1)C2	-3.29	0	-3.83	4.08	3.76	-0.684	4.14	20.9	-25	1.54	5.41	12.8	-1.96
CN1C(=O)C2(CCN(CCO)C2)c2ccccc21 (stereo not given)	-3.9	10.8	-3.9	5.24	-5.82	-4.01	0.319	24.9	-2.44	-6.34	1.08	12.8	-1.83
COC[C@]12COC[C@H]1CN(Cc1cccnc1OC)C2	-3.99	9.33	-1.36	1.98	1.86	-4.32	-8.63	18.7	-3.88	-17.2	7.41	5.13	-3.25
CN1CCC2(CC1)CNC(=O)c1ccccc1O2	-3.91	6.76	-2.4	13.4	4.99	-5.34	0.232	10.3	1.44	12.6	6.45	6.49	-6.62
CN(C)C(=O)COC[C@H]1CC[C@@H]2[C@@H](CCN2Cc2ccccn2)O1	1.44	2.7	-8.07	-3.81	1.03	4.1	2.5	8.88	-3.32	-6.42	-14.8	3.66	-2.81
CC[C@H](N)Cn1nc(-c2cccs2)oc1=O	-1.83	9.46	7.37	12	-5.1	-1.98	-1.62	16.7	2.87	5.59	1.07	3.9	-13.2
O=C(Cc1csc(-c2ccco2)n1)N1CCN(CCO)CC1	0.294	1.27	-0.16	8.43	2.75	0.308	8.39	5.49	11.1	-23.6	3.12	5.06	-4.16
c1cncc(OC[C@@H]2CC[C@H]3[C@H](CCN3Cc3cccs3)O2)c1	-2.2	5.33	-2.1	4.9	-3.46	-2.56	2.1	-0.969	-0.872	-5.68	2.13	8.97	2.16
c1cncc(CO[C@H]2CC[C@H]3[C@@H]2OCCN3C2CCOCC2)c1	1.26	2.74	0.0456	-4.02	5.81	7.14	-0.399	4.37	-1.77	-20.6	3.12	8.64	1.15
COCCN1CCC2(CCCN(c3ncccn3)C2)C1 (stereo not given)	-2.69	2.67	-4.34	10.4	2.96	-2.17	8.16	4.32	-7.02	-6.31	-1.06	-3.85	-4.53
CN1C(=O)C2(CCN(CC3CC3)CC2)c2ccccc21	-0.0958	10.8	-2.95	-1.71	-10.2	-6.16	0.955	16.4	-8.93	-0.91	2.16	17.9	-2.43
COc1ccc(C2SCC(=O)Nc3ccsc32)cc1 (stereo not given)	-5.35	-12	4.36	29	5.11	-5.5	1.94	13.9	30.7	-15.2	10.6	2.56	11.2
O=C1CC[C@@H]2[C@@H](CCN2Cc2ccncc2)N1c1ccccc1	-3.22	-8	0.204	-13.7	8.87	-2.7	0.896	11.1	-5.31	-8.6	5.21	7.5	-2.91
O=C1CC2(CCN(Cc3ccccn3)C2)CN1c1cncnc1 (stereo not given)	-0.821	0	-1.45	2.73	-3.03	-1.66	0.319	16.1	-0.29	-1.07	2.16	5.13	5.33
O=C(NCC1CC1)[C@H]1C[C@@H]2[C@@H](C1)OCCN2Cc1cccnc1	-2.08	-5.33	-0.291	6.97	0.812	-1.93	-52.5	-2.73	9.72	-7.08	-1.04	-5	4.12
Cc1ccc(N2CCO[C@H]3CN(CC4CC4)C[C@H]32)nn1	-4.5	2.7	-6.1	0.95	-5.02	7.14	-0.319	19.6	-33.8	1.42	1.08	7.69	5.67

— ChEMBL document CHEMBL3988442, “University of Dundee, Small-Polar-MMV Screening Library” (2021)
